{
  "source": "PubChem BioAssay AID1918",
  "about": "(Vanderbilt High Throughput Screening Facility, 2009)",
  "note": "Out of some 130,000 compounds screened, about 2,500 (1.9%) were called active. The list comes from a sample in which actives are over-represented; it also holds similar structures and randomly drawn compounds. A number with no mark means an inactive call.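 How the source made its calls: active means signal ratio slope over the read window, or its plate-corrected B-score, at least 3 SD from the plate mean, either direction; inactive means the rest.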",
  "data": [
    {"target": "ATP-sensitive inward rectifier potassium channel 1 (Homo sapiens) (UniProt P48048)", "sequence (P48048 whole entry, looked up)": "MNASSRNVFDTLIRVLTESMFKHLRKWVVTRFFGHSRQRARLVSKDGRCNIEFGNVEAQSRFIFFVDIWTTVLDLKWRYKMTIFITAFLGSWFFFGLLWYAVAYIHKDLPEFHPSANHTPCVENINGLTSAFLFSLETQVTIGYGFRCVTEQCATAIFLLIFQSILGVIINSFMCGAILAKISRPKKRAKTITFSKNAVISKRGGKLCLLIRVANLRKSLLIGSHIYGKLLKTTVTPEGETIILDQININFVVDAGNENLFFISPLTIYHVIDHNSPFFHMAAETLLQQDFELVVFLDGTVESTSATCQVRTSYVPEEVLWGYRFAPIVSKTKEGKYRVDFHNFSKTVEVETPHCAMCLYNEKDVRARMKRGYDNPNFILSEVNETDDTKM", "experiment": "ROMK potassium channel modulators, primary screen, cell-based, thallium flux, MLSMR library (AID 1918);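 further: B-score of the F/F0 ratio slope over 7 to 12 s after thallium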", "conditions": "Tet-inducible ROMK, thallium flux fluorescence; at 10 µM; actives lie on both sides", "values": [
      {"smiles": "O=C(Nc1ccccc1)N1CCN(Cc2ccccc2)CC1", "B-score": -0.796},
      {"smiles": "COc1ccc(C)cc1NC(=O)c1[nH]c(C)c(C(C)=O)c1C", "B-score": -0.381},
      {"smiles": "COc1cccc(NC(=O)COC(=O)CCOc2ccccc2OC)c1", "B-score": 2.55},
      {"smiles": "O=C(O)c1ccc(NC(=O)c2cccs2)cc1", "B-score": -0.729},
      {"smiles": "COc1ccccc1-n1c(=S)[nH]c2c(sc(=S)n2-c2ccc(C)cc2C)c1=O", "B-score": "2.35 (active)"},
      {"smiles": "COCCNC(=O)/C(C#N)=C/c1cccc(OCc2ccccc2)c1", "B-score": "-2.75 (active)"},
      {"smiles": "CCOc1cccc(-n2nnnc2-c2ccc(OC)cc2)c1", "B-score": 2.1},
      {"smiles": "Oc1ccccc1/C=N/n1c(-c2cccs2)n[nH]c1=S", "B-score": 0.503},
      {"smiles": "COc1ccc(CN(C(=O)c2cccs2)c2nccs2)cc1OC", "B-score": "4.52 (active)"},
      {"smiles": "NS(=O)(=O)c1cccc(NC(=O)COC(=O)/C=C/c2ccco2)c1", "B-score": 1.2},
      {"smiles": "CCCCc1nc(NCCN)c(C#N)c2c1CSC(C)(C)C2", "B-score": "-3.92 (active)"},
      {"smiles": "CCOC(=O)Cc1csc(NC(=O)CSc2nc(C)cc(=O)[nH]2)n1", "B-score": -0.406},
      {"smiles": "FC(F)(F)c1cccc(Cc2noc(CN3CCC(N4CCCCC4)CC3)n2)c1", "B-score": -0.1},
      {"smiles": "CC12CN(Cc3ccccc3)CC(C)(CN(Cc3ccccc3)C1)C2=NO", "B-score": "-3.21 (active)"},
      {"smiles": "CCC1(C)Cc2c(sc3nc(SC)nc(N)c23)CO1", "note": "(stereo not drawn)", "B-score": -1.15},
      {"smiles": "CC(C)C(c1nnnn1Cc1ccccc1)N1CCC(C(N)=O)CC1", "note": "(stereo not drawn)", "B-score": 0.519},
      {"smiles": "C/C(=N\\N1CCN(Cc2ccc(C)cc2)CC1)c1ccco1", "B-score": -0.228},
      {"smiles": "COc1ccc(/C=N/S(=O)(=O)c2ccccc2)cc1OC", "B-score": -0.975},
      {"smiles": "CCOc1ncccc1C(=O)OCC(=O)NC1CC1", "B-score": 0.144},
      {"smiles": "Cc1cccc(-n2c(C)cc(/C=N\\NC(=O)c3cccs3)c2C)c1", "B-score": 0.454},
      {"smiles": "O=C(Nc1cccnc1)c1ccc(Cl)c([N+](=O)[O-])c1", "B-score": 0.478},
      {"smiles": "O=C(NNC(=O)C1C2CCC(C2)C1C(=O)O)c1ccc(Cl)cc1", "note": "(stereo not drawn)", "B-score": -0.0201},
      {"smiles": "O=C(/C=C/c1ccccc1[N+](=O)[O-])OC1CCCCC1=O", "note": "(stereo not drawn)", "B-score": 0.69},
      {"smiles": "COc1ccc(-c2[nH]ncc2CN(C)Cc2cccnc2)c(F)c1", "B-score": 0.572},
      {"smiles": "Fc1ccc2[nH]c3c(N4CCN(Cc5ccc6c(c5)OCO6)CC4)ncnc3c2c1", "B-score": "-3.14 (active)"},
      {"smiles": "COc1ccccc1/C=C/CN1CCC(CO)(Cc2ccccc2)CC1", "B-score": "-2.4 (active)"},
      {"smiles": "COc1ccc(N(CC(=O)Nc2ccc(C)cc2C)S(=O)(=O)c2ccccc2[N+](=O)[O-])c(OC)c1", "B-score": -0.208},
      {"smiles": "CCOc1ccc(N2CC(C(=O)NCCN3C(=O)S/C(=C\\c4cccnc4)C3=O)CC2=O)cc1", "note": "(stereo not drawn)", "B-score": 0.439},
      {"smiles": "O=C(Cn1ncc(N2CCCC2)c(Br)c1=O)c1ccc(Cl)cc1", "B-score": -0.342},
      {"smiles": "Cc1ccc(N(C(=O)C(F)(F)F)C(C(=O)NC2CCCCC2)c2ccncc2)cc1C", "note": "(stereo not drawn)", "B-score": -0.0116},
      {"smiles": "COc1ccc(Br)cc1C(=O)Nc1cccc(C)c1C", "B-score": "-2.34 (active)"},
      {"smiles": "COC(=O)N/N=C/c1cn(CCCOc2ccc(C)cc2)c2ccccc12", "B-score": 0.506},
      {"smiles": "COc1cccc(CC(=O)N2CCCC(CCC(=O)N3CCN(c4ccccn4)CC3)C2)c1", "note": "(stereo not drawn)", "B-score": 0.339},
      {"smiles": "S=C(c1ccc(-c2ccccc2)o1)N1CCCCC1", "B-score": -1.97},
      {"smiles": "N/C(=N\\OC(=O)CCc1ccccc1)c1cccnc1", "B-score": 0.92},
      {"smiles": "CCOC(=O)c1sc(=S)n(-c2cccc(OC)c2)c1N", "B-score": -0.158},
      {"smiles": "COc1ccc(-n2c(O)c(C=NCC(c3ccco3)N3CCCC3)c3ccccc3c2=O)cc1OC", "note": "(stereo not drawn)", "B-score": 0.182},
      {"smiles": "CN(C)S(=O)(=O)c1ccc(NC(=O)N2CCOCC2)cc1", "B-score": -0.469},
      {"smiles": "Cc1cc(-c2csc(N)n2)c(C)n1Cc1ccccc1", "B-score": -1.12},
      {"smiles": "CCO/C=C1\\C(=O)N(c2ccc(OCC)cc2)C(=O)c2ccccc21", "B-score": -0.0391},
      {"smiles": "CC(C)(C)NC(=O)NC(=O)COC(=O)Cc1c(F)cccc1Cl", "B-score": -0.0671},
      {"smiles": "COc1ccc(Cl)cc1C(=O)NNC(=S)NC(=O)/C=C/c1ccco1", "B-score": 1.26},
      {"smiles": "Cc1nc2ccccc2cc1C(=O)N/N=C/c1ccc([N+](=O)[O-])cc1", "B-score": -0.145},
      {"smiles": "CN(C)c1nc(-c2cccnc2)nc(-c2ccc(Cl)cc2)c1C#N", "B-score": -1.03},
      {"smiles": "O=C(Nc1ccc(N2C(=O)c3cccc4cccc(c34)C2=O)cc1)c1ccc(N2CCCCC2)c([N+](=O)[O-])c1", "B-score": -0.618},
      {"smiles": "Cc1sc2c(c1C)c(=O)n(-c1ccccc1)c(=O)n2CC(=O)NCC1CCCO1", "note": "(stereo not drawn)", "B-score": 0.885},
      {"smiles": "O=C(Nc1cccc([N+](=O)[O-])c1)Nc1ccc(Cl)cn1", "B-score": 0.868},
      {"smiles": "COc1ccccc1NC(=O)C[n+]1ccccc1", "B-score": -0.558},
      {"smiles": "C/C=C/C=C/C(=O)OCC(=O)Nc1ccc(Cl)cc1", "B-score": -0.0163},
      {"smiles": "Cc1cccc(N2CCN(C(c3ccc(N(C)C)cc3)c3nnnn3C(C)(C)C)CC2)c1C", "note": "(stereo not drawn)", "B-score": "-2.94 (active)"},
      {"smiles": "Cc1ccc(N(CC(O)CN2CCCC2)S(=O)(=O)c2ccccc2)cc1", "note": "(stereo not drawn)", "B-score": -0.891},
      {"smiles": "CC(=O)NC(Cc1ccc(F)c(F)c1)C(=O)NC1CCN(C(=O)c2ccc(C)cc2)CC1", "note": "(stereo not drawn)", "B-score": -0.484},
      {"smiles": "CCc1ccc(-n2c(=S)sc3c(=O)n(-c4ccccc4OC)c(=S)[nH]c32)cc1", "B-score": 0.222},
      {"smiles": "N#Cc1c(-c2ccc(Cl)cc2)c2c([nH]c1=S)CCCC2", "B-score": -0.344},
      {"smiles": "CCC1CCCCN1S(=O)(=O)Cc1ccccc1Cl", "note": "(stereo not drawn)", "B-score": -1.11},
      {"smiles": "CCOC(=O)C1=C(C)N=c2s/c(=C\\C(=O)OC)c(=O)n2C1c1ccc(OC)cc1", "note": "(stereo not drawn)", "B-score": "-6.39 (active)"},
      {"smiles": "COC(=O)c1ccccc1NC(=O)C1CCN(S(=O)(=O)c2cc(OC)ccc2OC)CC1", "B-score": "2.29 (active)"},
      {"smiles": "COc1ccc(C(=O)NC2CCN(C(=S)NCCc3ccccc3)CC2)cc1", "B-score": -0.464},
      {"smiles": "CCN(CC)S(=O)(=O)c1ccc(Cl)c(NC(=O)c2ccncc2)c1", "B-score": -0.305},
      {"smiles": "CC(C)(c1ccccc1)c1ccc(OCCN)cc1", "B-score": "-2.62 (active)"},
      {"smiles": "COCCNC(=O)/C(C#N)=C/c1nc(N(C)C)n(-c2ccc(F)cc2)c1Cl", "B-score": -0.0358},
      {"smiles": "Cc1cc(/C=C2/C(=N)N3C(=NC2=O)SN=C3S(C)(=O)=O)c(C)n1-c1ccccc1", "B-score": "1.2 (active)"},
      {"smiles": "COC(=O)COc1cccc2c(=O)n(CC(=O)NCc3ccccc3)ccc12", "B-score": "2.99 (active)"},
      {"smiles": "[O-][n+]1c2c(nn1-c1ccc(Cl)c(Cl)c1)-c1nonc1CC2", "B-score": -0.675},
      {"smiles": "Cc1ccccc1NC(=S)NNC(=O)c1cccc(Br)c1", "B-score": -1.36},
      {"smiles": "O=C(Nc1ncccn1)c1cccs1", "B-score": 0.282},
      {"smiles": "COc1ccc(N2CCN(C(=O)COc3ccc4c(C)cc(=O)oc4c3)CC2)cc1", "B-score": -0.589},
      {"smiles": "O=C(Nc1nc2ccc([N+](=O)[O-])cc2s1)c1ccc(S(=O)(=O)N2CCCc3ccccc32)cc1", "B-score": -2.44},
      {"smiles": "Nc1nnn(CC(=O)N/N=C/c2ccc(O)cc2)n1", "B-score": 0.102},
      {"smiles": "O=C(/C=C/c1ccc(Cl)c([N+](=O)[O-])c1)c1cccnc1", "B-score": "-6.38 (active)"},
      {"smiles": "O=C(NCc1ccc(Cl)cc1)NCc1ccc(Cl)cc1", "B-score": -0.951},
      {"smiles": "O=C(c1ccc2c(c1)C(=O)N(c1ccc(Cl)cc1)C2=O)N1CCN(c2ccccn2)CC1", "B-score": 0.202},
      {"smiles": "N=c1n(CCc2ccccc2)c2ccccc2n1Cc1ccccc1F", "B-score": "-3.48 (active)"},
      {"smiles": "COc1ccccc1C(c1nnnn1CC1CCCO1)N1CCN(c2ccccc2)CC1", "note": "(stereo not drawn)", "B-score": -0.18},
      {"smiles": "Fc1ccc2[nH]c3c(N4CCSCC4)ncnc3c2c1", "B-score": "-5.22 (active)"},
      {"smiles": "Cc1cc(/C=N/NC(N)=O)c(C)n1C1CCCCC1", "B-score": "3.24 (active)"},
      {"smiles": "C=CCOC(=O)C1=C(C)N=C2SCCC(=O)N2C1/C=C/c1ccccc1OC", "note": "(stereo not drawn)", "B-score": -2.24},
      {"smiles": "Cc1noc(C)c1C(=O)OCC(=O)/C=C1\\N(C)c2ccccc2C1(C)C", "B-score": -0.053}
    ]}
  ]
}
